In test [1] the target is T1, Tyrosine-protein kinase receptor TYRO3 (Homo sapiens) (UniProt Q06418).
T1 sequence (whole entry): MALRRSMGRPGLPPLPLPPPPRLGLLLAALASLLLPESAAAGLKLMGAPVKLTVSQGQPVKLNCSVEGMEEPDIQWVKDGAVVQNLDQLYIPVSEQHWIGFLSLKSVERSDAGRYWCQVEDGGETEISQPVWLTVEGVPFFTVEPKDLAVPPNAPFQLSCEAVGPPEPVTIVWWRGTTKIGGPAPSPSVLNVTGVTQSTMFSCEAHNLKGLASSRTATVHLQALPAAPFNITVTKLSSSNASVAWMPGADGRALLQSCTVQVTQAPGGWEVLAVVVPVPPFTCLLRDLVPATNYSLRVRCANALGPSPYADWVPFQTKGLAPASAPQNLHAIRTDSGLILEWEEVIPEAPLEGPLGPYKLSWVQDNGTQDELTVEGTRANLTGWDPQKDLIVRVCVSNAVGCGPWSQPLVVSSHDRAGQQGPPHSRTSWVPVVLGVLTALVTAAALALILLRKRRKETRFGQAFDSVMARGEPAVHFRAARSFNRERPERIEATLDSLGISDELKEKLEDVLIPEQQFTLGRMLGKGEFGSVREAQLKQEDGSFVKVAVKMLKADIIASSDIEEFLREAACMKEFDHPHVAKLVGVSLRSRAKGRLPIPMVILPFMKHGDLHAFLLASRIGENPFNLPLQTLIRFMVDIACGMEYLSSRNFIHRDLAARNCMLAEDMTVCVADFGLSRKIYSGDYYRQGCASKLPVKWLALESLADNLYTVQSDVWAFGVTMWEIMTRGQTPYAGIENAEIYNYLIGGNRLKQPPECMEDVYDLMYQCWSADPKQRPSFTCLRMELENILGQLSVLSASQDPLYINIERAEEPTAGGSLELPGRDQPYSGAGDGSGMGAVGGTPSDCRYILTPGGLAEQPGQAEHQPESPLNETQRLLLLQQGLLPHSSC
The conditions noted are these: at 1 µM.

Test [2] concerns the target T1, Tyrosine-protein kinase receptor TYRO3 (Homo sapiens). The conditions noted are these: at 10 µM.
Test [3] deals with Ribosomal protein S6 kinase alpha-1 (Homo sapiens) (UniProt Q15418). The conditions noted are these: at 1 µM.
Test [4] has the same target. The conditions noted are these: at 10 µM.
For test [5], the target named is Ribosomal protein S6 kinase alpha-2 (Homo sapiens) (UniProt Q15349). The conditions noted are these: at 1 µM.
For test [6] the target is unchanged. The conditions noted are these: at 10 µM.
In test [7] the target is Ribosomal protein S6 kinase alpha-6 (Homo sapiens) (UniProt Q9UK32). The conditions noted are these: at 1 µM.
Test [8] has the same target. The conditions noted are these: at 10 µM.
For test [9], the target named is T2, Mitogen-activated protein kinase 12 (Homo sapiens) (UniProt P53778).
T2 sequence (whole entry): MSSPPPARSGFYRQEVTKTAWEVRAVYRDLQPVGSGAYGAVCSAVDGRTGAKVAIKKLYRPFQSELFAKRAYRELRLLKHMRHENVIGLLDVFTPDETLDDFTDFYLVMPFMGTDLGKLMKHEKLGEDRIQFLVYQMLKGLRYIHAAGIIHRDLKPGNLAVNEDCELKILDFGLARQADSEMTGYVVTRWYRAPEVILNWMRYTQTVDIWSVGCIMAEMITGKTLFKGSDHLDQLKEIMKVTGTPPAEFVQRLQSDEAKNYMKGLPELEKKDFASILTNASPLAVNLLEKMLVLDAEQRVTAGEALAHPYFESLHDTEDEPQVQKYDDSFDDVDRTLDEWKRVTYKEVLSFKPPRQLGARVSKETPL
The conditions noted are these: at 1 µM.

Test [10] has as its target Ribosomal protein S6 kinase alpha-3 (Homo sapiens) (UniProt P51812). The conditions noted are these: at 1 µM.
The target is the same in test [11]. The conditions noted are these: at 10 µM.
The target of test [12] is Mitogen-activated protein kinase 14 (Homo sapiens) (UniProt Q16539). The conditions noted are these: at 1 µM.
Test [13] has the same target. The conditions noted are these: at 10 µM.
Test [14] addresses Mitogen-activated protein kinase 11 (Homo sapiens) (UniProt Q15759). The conditions noted are these: at 1 µM.
For test [15] the target is unchanged. The conditions noted are these: at 10 µM.
The target in test [16] is T2, Mitogen-activated protein kinase 12 (Homo sapiens). The conditions noted are these: at 10 µM.
Test [17] concerns the target T3, Mitogen-activated protein kinase 13 (Homo sapiens) (UniProt O15264).
T3 sequence (whole entry): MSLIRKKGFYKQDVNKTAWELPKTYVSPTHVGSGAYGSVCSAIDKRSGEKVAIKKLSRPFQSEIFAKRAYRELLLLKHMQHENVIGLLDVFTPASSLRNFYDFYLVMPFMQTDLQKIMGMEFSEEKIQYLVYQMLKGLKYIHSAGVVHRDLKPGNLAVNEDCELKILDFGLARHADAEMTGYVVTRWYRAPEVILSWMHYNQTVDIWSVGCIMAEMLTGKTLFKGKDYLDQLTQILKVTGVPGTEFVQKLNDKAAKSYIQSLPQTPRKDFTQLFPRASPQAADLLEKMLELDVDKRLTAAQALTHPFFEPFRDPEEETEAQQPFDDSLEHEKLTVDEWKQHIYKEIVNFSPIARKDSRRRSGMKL
The conditions noted are these: at 1 µM.

Test [18] addresses T3, Mitogen-activated protein kinase 13 (Homo sapiens). The conditions noted are these: at 10 µM.
Test [19] has as its target T4, Serine/threonine-protein kinase Sgk1 (Homo sapiens) (UniProt O00141).
T4 sequence (whole entry): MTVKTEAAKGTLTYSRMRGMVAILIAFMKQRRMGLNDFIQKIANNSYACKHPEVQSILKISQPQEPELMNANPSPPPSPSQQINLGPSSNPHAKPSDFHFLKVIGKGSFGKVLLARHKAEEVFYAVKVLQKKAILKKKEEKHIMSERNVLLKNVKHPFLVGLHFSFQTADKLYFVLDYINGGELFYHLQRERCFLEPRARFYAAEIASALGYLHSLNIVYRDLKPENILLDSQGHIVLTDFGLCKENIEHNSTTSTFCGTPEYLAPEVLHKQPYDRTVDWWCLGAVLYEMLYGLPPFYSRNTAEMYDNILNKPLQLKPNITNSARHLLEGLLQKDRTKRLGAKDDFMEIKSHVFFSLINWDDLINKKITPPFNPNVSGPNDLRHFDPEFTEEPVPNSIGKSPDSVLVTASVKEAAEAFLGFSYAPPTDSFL
The conditions noted are these: at 1 µM.

For test [20], the target named is T4, Serine/threonine-protein kinase Sgk1 (Homo sapiens). The conditions noted are these: at 10 µM.

Chain of Ribosomal protein S6 kinase alpha-3 (Homo sapiens) (P51812 whole entry): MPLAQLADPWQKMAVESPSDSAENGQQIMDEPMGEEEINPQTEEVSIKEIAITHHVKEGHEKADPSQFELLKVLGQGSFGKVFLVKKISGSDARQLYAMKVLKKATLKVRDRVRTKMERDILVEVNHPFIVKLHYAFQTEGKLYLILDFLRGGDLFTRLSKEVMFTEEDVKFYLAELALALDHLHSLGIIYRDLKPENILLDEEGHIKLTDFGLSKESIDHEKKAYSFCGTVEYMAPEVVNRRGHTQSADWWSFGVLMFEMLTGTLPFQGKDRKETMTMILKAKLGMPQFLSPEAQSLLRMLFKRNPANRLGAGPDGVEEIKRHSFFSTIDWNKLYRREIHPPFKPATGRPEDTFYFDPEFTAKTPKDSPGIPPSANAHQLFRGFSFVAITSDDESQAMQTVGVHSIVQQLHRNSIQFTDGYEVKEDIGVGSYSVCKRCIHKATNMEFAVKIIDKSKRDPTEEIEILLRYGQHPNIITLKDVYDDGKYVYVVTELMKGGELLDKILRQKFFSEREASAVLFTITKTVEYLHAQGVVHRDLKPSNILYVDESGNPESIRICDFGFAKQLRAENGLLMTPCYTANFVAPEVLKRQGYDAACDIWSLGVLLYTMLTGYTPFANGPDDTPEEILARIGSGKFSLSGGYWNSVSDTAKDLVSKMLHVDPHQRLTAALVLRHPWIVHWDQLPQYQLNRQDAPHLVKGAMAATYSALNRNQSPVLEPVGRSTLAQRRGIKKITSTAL
Chain of Ribosomal protein S6 kinase alpha-6 (Homo sapiens) (Q9UK32 whole entry): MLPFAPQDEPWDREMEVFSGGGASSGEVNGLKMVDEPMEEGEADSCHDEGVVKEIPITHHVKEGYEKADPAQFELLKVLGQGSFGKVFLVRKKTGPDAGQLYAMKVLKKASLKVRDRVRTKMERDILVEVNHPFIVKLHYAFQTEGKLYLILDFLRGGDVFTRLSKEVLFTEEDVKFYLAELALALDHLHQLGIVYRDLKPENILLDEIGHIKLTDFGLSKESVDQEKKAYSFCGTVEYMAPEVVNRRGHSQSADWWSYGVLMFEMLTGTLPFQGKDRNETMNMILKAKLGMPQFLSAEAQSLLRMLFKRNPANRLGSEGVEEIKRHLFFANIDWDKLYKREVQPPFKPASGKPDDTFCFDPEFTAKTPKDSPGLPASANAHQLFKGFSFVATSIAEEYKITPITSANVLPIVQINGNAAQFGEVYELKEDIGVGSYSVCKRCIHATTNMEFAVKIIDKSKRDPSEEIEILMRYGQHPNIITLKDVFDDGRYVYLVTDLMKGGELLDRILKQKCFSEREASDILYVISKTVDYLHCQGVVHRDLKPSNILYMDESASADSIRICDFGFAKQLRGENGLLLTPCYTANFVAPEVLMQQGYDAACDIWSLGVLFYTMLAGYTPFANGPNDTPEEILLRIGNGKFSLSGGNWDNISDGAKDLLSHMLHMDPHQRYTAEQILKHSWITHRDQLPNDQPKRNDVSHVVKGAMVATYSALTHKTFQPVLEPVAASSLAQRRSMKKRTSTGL
Chain of Ribosomal protein S6 kinase alpha-1 (Homo sapiens) (Q15418 whole entry): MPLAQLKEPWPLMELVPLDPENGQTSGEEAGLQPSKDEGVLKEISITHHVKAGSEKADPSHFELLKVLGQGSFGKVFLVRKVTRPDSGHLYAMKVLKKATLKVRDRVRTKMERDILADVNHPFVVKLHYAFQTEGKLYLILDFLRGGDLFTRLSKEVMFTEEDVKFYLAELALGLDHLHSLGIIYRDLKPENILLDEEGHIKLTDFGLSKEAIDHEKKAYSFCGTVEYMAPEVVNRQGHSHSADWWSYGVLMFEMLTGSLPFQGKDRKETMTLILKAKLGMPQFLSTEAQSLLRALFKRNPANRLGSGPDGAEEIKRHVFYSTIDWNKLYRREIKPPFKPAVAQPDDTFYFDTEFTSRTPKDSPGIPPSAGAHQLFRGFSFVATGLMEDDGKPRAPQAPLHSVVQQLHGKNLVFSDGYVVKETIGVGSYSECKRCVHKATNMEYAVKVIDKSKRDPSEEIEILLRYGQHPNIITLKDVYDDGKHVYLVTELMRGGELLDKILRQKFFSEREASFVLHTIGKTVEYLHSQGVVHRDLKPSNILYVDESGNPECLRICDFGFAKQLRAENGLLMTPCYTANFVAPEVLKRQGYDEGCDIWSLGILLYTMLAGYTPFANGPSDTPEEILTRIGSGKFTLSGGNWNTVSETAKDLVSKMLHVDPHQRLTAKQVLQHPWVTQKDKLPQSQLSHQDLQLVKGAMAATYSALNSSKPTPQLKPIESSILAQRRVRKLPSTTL
Chain of Mitogen-activated protein kinase 11 (Homo sapiens) (Q15759 whole entry): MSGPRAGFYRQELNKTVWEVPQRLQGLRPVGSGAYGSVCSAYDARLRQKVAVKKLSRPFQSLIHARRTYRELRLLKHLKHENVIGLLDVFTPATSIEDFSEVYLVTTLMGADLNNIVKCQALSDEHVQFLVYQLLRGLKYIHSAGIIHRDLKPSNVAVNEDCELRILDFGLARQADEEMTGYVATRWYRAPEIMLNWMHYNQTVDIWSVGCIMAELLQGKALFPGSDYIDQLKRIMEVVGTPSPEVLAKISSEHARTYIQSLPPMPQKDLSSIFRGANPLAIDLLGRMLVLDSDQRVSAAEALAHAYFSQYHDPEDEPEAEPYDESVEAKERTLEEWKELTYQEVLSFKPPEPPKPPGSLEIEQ
Chain of Mitogen-activated protein kinase 14 (Homo sapiens) (Q16539 whole entry): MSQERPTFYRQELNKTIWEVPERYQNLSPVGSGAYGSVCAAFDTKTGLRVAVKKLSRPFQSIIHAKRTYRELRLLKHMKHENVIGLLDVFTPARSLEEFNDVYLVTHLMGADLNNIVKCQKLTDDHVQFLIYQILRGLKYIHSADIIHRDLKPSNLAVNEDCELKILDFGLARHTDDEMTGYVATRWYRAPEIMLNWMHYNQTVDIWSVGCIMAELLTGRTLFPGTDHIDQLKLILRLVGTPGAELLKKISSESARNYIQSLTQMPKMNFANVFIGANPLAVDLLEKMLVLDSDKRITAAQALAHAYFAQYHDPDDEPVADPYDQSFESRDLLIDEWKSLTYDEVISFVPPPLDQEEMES
Chain of Ribosomal protein S6 kinase alpha-2 (Homo sapiens) (Q15349 whole entry): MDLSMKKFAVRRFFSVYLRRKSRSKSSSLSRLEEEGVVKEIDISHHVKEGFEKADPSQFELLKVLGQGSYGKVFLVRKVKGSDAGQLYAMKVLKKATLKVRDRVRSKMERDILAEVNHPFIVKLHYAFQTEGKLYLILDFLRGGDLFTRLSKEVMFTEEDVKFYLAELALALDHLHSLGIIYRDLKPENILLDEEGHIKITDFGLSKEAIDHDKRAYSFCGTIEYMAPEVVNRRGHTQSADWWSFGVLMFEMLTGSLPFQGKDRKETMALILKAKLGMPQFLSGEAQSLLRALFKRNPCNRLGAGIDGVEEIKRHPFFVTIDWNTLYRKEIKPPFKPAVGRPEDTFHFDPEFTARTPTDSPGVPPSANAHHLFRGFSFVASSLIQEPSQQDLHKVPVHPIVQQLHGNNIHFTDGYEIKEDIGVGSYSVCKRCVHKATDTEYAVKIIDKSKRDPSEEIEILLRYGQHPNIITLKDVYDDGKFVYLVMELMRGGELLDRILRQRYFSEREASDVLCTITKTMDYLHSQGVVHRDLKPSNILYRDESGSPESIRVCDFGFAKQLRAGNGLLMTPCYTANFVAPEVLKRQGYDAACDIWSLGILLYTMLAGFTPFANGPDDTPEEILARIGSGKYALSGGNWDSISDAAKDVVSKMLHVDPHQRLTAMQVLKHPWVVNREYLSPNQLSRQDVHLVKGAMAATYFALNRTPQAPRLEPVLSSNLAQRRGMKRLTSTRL

As to `COc1ccc2c(c1)/C(=C/c1cnc[nH]1)C(=O)N2`, the residual activity in [1] turned out to be 97%; in test [2] it was 73%; in [3] it was 60%; in test [4], 17%; in test [5], 30%; in test [6] it was 4%. Also, the residual activity in test [7] turned out to be 53%; in test [8], 12%.
Take `COc1cc2c(cc1OC)-c1n[nH]c(Nc3cccc(F)c3)c1C2`: the residual activity in [9] was 100%.
Consider `CC(C)[C@H](CO)Nc1nc(Nc2cccc(Cl)c2)c2ncn(C(C)C)c2n1`, for which the residual activity is 85% in test [1]; 78% in test [2]; 77% in test [3]; 19% in test [4]; 62% in [10]; 15% in [11]. In addition, the residual activity in [5] is 75%; in test [6] it was 21%; in [7], 40%; in test [8], 24%; in [12], 88%; in test [13] it was 80%. Also, the values for the residual activity in test [14], in test [15] and in [16] were 101%, 96% and 98%, respectively.
With `Oc1ccc(-c2nc(-c3ccc(F)cc3)c(-c3ccncc3)[nH]2)cc1`, the residual activity in test [12] worked out at 1%; in [13] it was 1%; in [9], 112%; in test [16] it was 67%.
With `COC(=O)[C@@]1(O)C[C@H]2O[C@]1(C)n1c3ccccc3c3c4c(c5c6ccccc6n2c5c31)C(=O)NC4`, the residual activity in test [1] amounted to 6%; in test [2], 2%; in [3], 1%; in test [4], 2%; in test [10] it was 1%; in test [11], 1%. Also, the residual activity in test [5] is 0%; in test [6] it was 1%; in test [7], -2%; in test [8], 3%; in [12], 92%; in [13], 67%. Moreover, the residual activity in test [14] worked out at 77%; in test [15], 29%; in test [9] it was 23%; in [16] it was 2%; in test [17] it was 58%; in [18], 10%. Further, the residual activity turned out to be 4% in test [19] and 1% in test [20].
For the molecule `Cn1nc2c3c(cccc31)C(=O)c1ccccc1-2`, the values for the residual activity in test [9] and in test [16] were 99% and 96%, respectively.
On to `COc1cc2nccc(Oc3ccc(NC(=O)Nc4cc(C)on4)c(Cl)c3)c2cc1OC`, for which the figures for the residual activity in test [12], in [13] and in test [15] were 23%, 5% and 5%, respectively.
For the molecule `COc1cc(OC)c(/C=C2\C(=O)Nc3ccccc32)c(OC)c1`, the residual activity was 102% in [3]; 101% in test [4]; 63% in test [10]; 57% in test [11]; 96% in test [5]; 97% in test [6]. Further, the residual activity in test [7] is 103%; in test [8], 95%; in test [12], 89%; in [13], 85%; in [14] it was 99%; in [15] it was 92%. Moreover, the residual activity stood at 97% in test [9], 96% in test [16], 82% in test [19] and 86% in [20].

Source of the values: ChEMBL document CHEMBL2218924, “A broad activity screen in support of a chemogenomic map for kinase signalling research and drug discovery” (Biochem J, 2013).
